Screens as filed in PubChem.
Shown is part of a subset that was picked to be rich in hits.
CHX counter – counter-screen hit for Shiga toxin inhibitors, cycloheximide; cell reporter, cycloheximide protein synthesis inhibition counterscreen; max response, %; actives 12% (n = 300,000); AID 2314; in the data active = max response mostly above about 13%, no sharp cut-off; inactive = mostly below about 14%; note: read at 38.3 µM for the half of the compounds with a filed dose; 0% is about no effect
LASV entry inh – Lassa virus entry inhibition | Lassa virus pseudotype entry inhibition, cell reporter | Potency, µM (series often up to 37.9 µM), inactives show at the top dose activity change, negative = inhibition, actives largely listed as inhibitors | actives 1.2% (n = 300,000); calls by dose curve; tested in HEK293 cells; note: potency is the fitted concentration of half-maximal effect; % is set by controls: 0 for no effect and ±100 for the full control effect; nearly all actives have a fitted effect of over 50% in size
Shiga inhibitor – inhibitors of Shiga toxin in Vero cells; Vero cells, Shiga toxin protein synthesis inhibition reporter; inhibition, % at 38.7 µM; actives 9.2% (n = 290,000); in the data active = inhibition mostly above about 28%, no sharp cut-off; inactive = mostly below about 43%; note: 0% is about no effect
MARV entry inh – inhibitors of Marburg virus binding or cell entry | Marburg virus pseudotyped entry inhibition, cell reporter | Potency, µM (doses to about 37.8 µM), for inactives: at the highest dose activity change, negative = inhibition, actives largely listed as inhibitors | actives 1.8% (n = 300,000) | AID 540276; calls by dose curve; tested in HEK293 cells; note: potency is the fitted concentration of half-maximal effect; % is set by controls: 0 for no effect and ±100 for the full control effect
AMA1 RON2 block – disrupts binding of P. falciparum AMA1 to RON2. AlphaScreen AMA1-biotinylated RON2 peptide binding. Potency, µM (series often up to 58.2 µM), for inactives: top-dose activity change, negative = inhibition, hits mostly inhibitors. actives 0.2% (n = 360,000). AID 720542; active = well fitted inhibition curve with a large enough effect; inconclusive = small, poorly fitted or top-dose-only effect; inactive = no such curve, though single readings can be large or run the other way;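 note: potency is the fitted concentration of half-maximal effect; 0% = vehicle wells and -100% = peptide control; nearly all actives have a fitted effect of over 45% in size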
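AMA1 (3D7) with his tag at 25 nM final met compounds first, then biotinylated RON2 peptide at 25 nM; detection used donor plus acceptor beads, 10 µg/mL apiece, read by AlphaScreen after 30 min at room temperature.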
* hit, by the source's call; ? = inconclusive; nt = not tested or not shown; + = active, no number; [ ] = another dose, or the depositor's remark.

SMILES	CHX counter	LASV entry inh	Shiga inhibitor	MARV entry inh	AMA1 RON2 block
O=C(NNC(=S)Nc1ccc(OC(F)F)cc1)c1cc2c(s1)CCCC2	13.7*	-11.2%	10.1	?	23.5%
COc1ccc(CN2C(=O)CN(S(C)(=O)=O)CC2(C)C(=O)Nc2c(C)cccc2C)cc1OC (stereo not given)	nt	nt	nt	nt	13.0%
O=C(Nc1ccc2c(c1)OCO2)c1ccc([N+](=O)[O-])cc1[N+](=O)[O-]	25.8	-0.5%	43.6*	16.1%[46.1 µM]	-2.1%
O=C(CSc1nccn1-c1ccccc1)c1ccc(Br)cc1	15.7*	3.9%	39.2*	2.0%	-25.3%
O=C(CN1CCOCC1)Nc1ccc(-c2nc3ccccc3[nH]2)cc1	26.6*	-3.4%	75.9*	?	1.1%
CSC(=S)N/N=C(\C)c1ccc(Br)cc1	29.5*	-24.4%	45.3*	-1.1%[46.1 µM]	-1.7%
CCn1c(CSc2nc3ccccc3n2C)nc2ccccc21	5.0	-5.3%	-5.2	-21.2%	-3.1%
COc1ccc(CN(Cc2ccco2)c2cnc(S(C)(=O)=O)nc2C(=O)Nc2ccc(F)cc2)cc1	nt	-23.2%[46.1 µM]	nt	-25.1%[46.1 µM]	nt
COc1ccc(C(=O)N2c3ccccc3C(=O)OC2c2ccc3c(c2)OCO3)cc1 (stereo not given)	19.7*	?	28.5	-21.7%	-13.6%
COc1ccc(C(=O)NCCCN2CCCC2=O)cc1	9.1	12.4%	11.9	5.4%[46.1 µM]	-4.7%
O=C1c2ccccc2NC(c2ccc(Cl)cc2Cl)N1O (stereo not given)	-5.1	1.8%	-15.8	-22.1%	-2.9%
COc1ccc(C(=O)N/N=C(\C)CC(=O)Nc2ccc(N(C)C)cc2)c(OC)c1	19.0	12.2%	nt	-16.6%	-21.5%
Fc1cccc(Nc2ncnc3c2cnn3-c2ccccc2)c1	30.2*	nt	79.8*	nt	9.0%
COc1ccc(CCN2CC(C(=O)NCCc3ccccc3C(F)(F)F)CCC2=O)cc1 (stereo not given)	65.8*	nt	69.9*	nt	-16.7%
Cc1ccc(C(=O)Nc2ccc3c(c2)OCO3)cc1Cl	50.5*	nt	168.0*	nt	nt
COc1cc(Cl)ccc1OCc1cc(C(=O)NCc2cc(C(C)C)no2)no1	67.4*	0.4%	53.5*	-29.4%	7.9%
CCOc1ccc(NC(=O)C2C3C=CC4(O3)C2C(=O)N(Cc2cccnc2)C4C(=O)NC2CCCCC2)cc1 (stereo not given)	-8.9	18.8%	-3.2	-2.3%[46.1 µM]	16.3%
CCOc1ccc2c(c1)S/C(=C\c1cccs1)C(=O)N2	31.4*	nt	68.7*	nt	0.0%
COc1ccc(NC(=O)Nc2ccc(N3CCOCC3)c3nonc23)c(OC)c1	-0.7	nt	-13.2	nt	-2.2%
Cc1nc(Nc2ccc3c(c2)OCCO3)c2c(C)c(C)sc2n1	20.0*	-4.2%	45.2	-4.5%[46.1 µM]	-25.3%
C/C(=N\NC(=O)C(N)=O)c1ccc(Br)cc1	-0.9	2.0%	13.1	?	-8.9%
Cc1ccsc1/C=N/NC(=O)C1CC(=O)N(c2ccccc2)C1 (stereo not given)	4.8	3.4%	-8.7	2.0%	0.5%
O=C(N/N=C/c1cc(O)ccc1Br)c1cccnc1	-2.6	nt	1.5	nt	-1.9%
Cn1c(SCc2ccccc2Cl)nc2ccccc21	52.6*	13.1%	76.5*	-18.3%	35.8%
COc1ccc(OC)c(S(=O)(=O)Nc2cccc(C(C)=O)c2)c1	-1.7	-2.4%	7.1	0.8%	-1.2%
SMILES	CHX counter	LASV entry inh	Shiga inhibitor	MARV entry inh	AMA1 RON2 block
COc1ccc(S(=O)(=O)Nc2cccc(-c3ccc(N4CCCC4)nn3)c2)cc1OC	nt	-28.1%[46.1 µM]	nt	nt	nt
CS(=O)(=O)C1=NSC2=NC(=O)/C(=C\c3cccn3-c3ccc(Cl)cc3)C(=N)N21	-6.1	8.5%	11.2	11.9%	12.6%
O=C(COC(=O)c1cc(-c2cccs2)nc2ccccc12)NCc1ccco1	29.1*	10.9%	90.4*	-11.3%	14.2%
Cc1ccc(OCc2cc(C(=O)N3CCC(c4ccccc4Cl)C3)no2)cc1C (stereo not given)	62.6*	nt	72.8*	nt	8.6%
CCOC(=O)C1=C(C)Nc2ccccc2N=C1NC(=O)C1CCN(C(=O)c2ccccc2C)CC1	nt	16.5%[46.1 µM]	nt	-25.0%[46.1 µM]	-0.2%
C=CCN1CC[C@]23c4c5ccc(O)c4O[C@@H]2/C(=N/N=C2\CC[C@@]4(O)C6Cc7ccc(O)c8c7[C@@]4(CCN6CC=C)[C@@H]2O8)CC[C@@]3(O)C1C5	nt	16.4µM*	nt	4.47µM*	nt
N#C/C(=C\c1cccs1)C(=O)Nc1ccccn1	36.1*	?	40.5	?	-10.5%
CC(=O)Nc1cc2c(cc1Br)-c1ccccc1C2	nt	-0.6%	nt	?	7.8%
CCCCOc1ccc(C2(C)NC(=O)NC2=O)cc1 (stereo not given)	-0.8	26.8%[46.1 µM]	10.2	0.5%[46.1 µM]	-2.0%
